# The list is not random: actives were taken first. Their share in the collection is about 18%.
# VDR inhibitor – inhibitors of human vitamin D receptor. Potency, µM, actives largely listed as inhibitors. VDR-SRC2-3 peptide fluorescence polarization, 2 h. P11473. actives 0.93% (n = 400,000)
#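 Compounds are added to VDR with labelled SRC2-3 coactivator peptide and held 2 h at room temperature. Inhibition of the VDR–peptide interaction is then read as a change in fluorescence polarization.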
# KAT2A inh – blocks human GCN5L2 histone acetyltransferase; GCN5L2 HAT assay, ThioGlo1 CoA-SH fluorescence; AID 504327; Potency, µM (series often up to 58.9 µM), hits mostly inhibitors; Q92830; actives 0.21% (n = 390,000)
#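 Preincubate 20nM GCN5L2 with compound 15 min, RT → add 50uM ThioGlo1 + 75uM H3(1-25) + 70uM acetyl-CoA → read fluorescence 0 and 20 min. Primary qHTS; fluorescent artifacts likely.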
# DT40 TDP1 no CPT – qHTS for Inhibitors of human tyrosyl-DNA phosphodiesterase 1 (TDP1): qHTS in cells in absence of CPT; AID 686978, 2013; DT40 Tdp1-/- hTDP1 cells, no CPT, ATP luminescence, 48 h; actives 15% (n = 420,000); Potency, µM (series often up to 46.2 µM), hits mostly inhibitors; further: nearly all actives have a fitted effect of over 55% in size
#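 Chicken DT40 Tdp1-/- cells stably complemented with human TDP1 were seeded at 400 cells/well with DMSO in place of 20 nM camptothecin. After compound pinning, cells grew at least 48 hr at 37 °C; viability read by CellTiter-Glo luminescence.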
# PLK1 PBD block – blocks phosphopeptide binding to human PLK1 polo-box domain; P53350; Plk1 PBD binding of FITC phosphopeptide, fluorescence polarization; Potency, µM, hits mostly inhibitors; actives 2.8% (n = 360,000); AID 720504; further: series mostly up to about 57 µM; nearly all actives have a fitted effect of over 65% in size
# TDP1 cell CPT – growth inhibition of DT40 Tdp1-/-;hTDP1 cells with camptothecin (screen for TDP1 inhibitors). chicken DT40 Tdp1-/-;hTDP1 cells + 20 nM CPT, ATP luminescence, 48 h. Potency, µM (top dose mostly 46.2 µM), actives largely listed as inhibitors. actives 12% (n = 420,000). AID 686979; further: nearly all actives have a fitted effect of over 55% in size
#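 Chicken DT40 Tdp1-/- cells complemented with human TDP1, 400 cells/well, exposed to compounds plus 20 nM camptothecin for at least 48 h at 37 C; viability read as ATP content by CellTiter-Glo luminescence.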
# TDP1 block – inhibitors of human tyrosyl-DNA phosphodiesterase TDP1. Q9NUW8. recombinant TDP1, AlphaScreen DNA substrate cleavage. Potency, µM (series often up to 130 µM), hits mostly inhibitors. actives 0.28% (n = 350,000). AID 485290; further: nearly all actives have a fitted effect of over 40% in size
# Target sequence (Q9NUW8 whole entry, looked up): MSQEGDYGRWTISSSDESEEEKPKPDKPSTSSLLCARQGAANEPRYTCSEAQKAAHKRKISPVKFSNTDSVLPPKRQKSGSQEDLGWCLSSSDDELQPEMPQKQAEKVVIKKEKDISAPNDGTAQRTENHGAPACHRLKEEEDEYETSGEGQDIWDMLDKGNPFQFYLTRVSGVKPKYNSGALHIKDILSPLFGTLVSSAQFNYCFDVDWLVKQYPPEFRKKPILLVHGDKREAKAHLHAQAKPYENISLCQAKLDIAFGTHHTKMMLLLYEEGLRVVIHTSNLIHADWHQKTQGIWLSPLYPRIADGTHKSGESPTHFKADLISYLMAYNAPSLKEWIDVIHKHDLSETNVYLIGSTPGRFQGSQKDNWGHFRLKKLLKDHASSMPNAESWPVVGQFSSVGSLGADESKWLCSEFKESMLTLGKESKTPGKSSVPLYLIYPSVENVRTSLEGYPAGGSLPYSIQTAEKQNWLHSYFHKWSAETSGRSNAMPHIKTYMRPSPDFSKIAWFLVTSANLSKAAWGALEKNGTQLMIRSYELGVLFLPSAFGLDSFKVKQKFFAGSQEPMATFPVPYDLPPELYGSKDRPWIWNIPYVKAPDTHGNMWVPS
#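 Steps: enzyme plus compound, 15 min RT; add biotin/phosphotyrosine-FITC oligonucleotide (15 nM final), react 5 min; add donor/acceptor beads (10 ug/ml final), 10 min; read AlphaScreen. Tdp1 at 1 nM final.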
# Hits are given with their value; – = inactive; ? = inconclusive; · = not tested or not shown; [ ] = another dose, or the depositor's remark. The call rests on the fitted dose curve; in most records, active means well fitted curve in the direction sought with a large enough effect; inconclusive means small, poorly fitted or top-dose-only effect, or another doubt; inactive means no such curve, though single readings can be large; an effect the other way counts as inactive or inconclusive.
SMILES,VDR inhibitor,KAT2A inh,DT40 TDP1 no CPT,PLK1 PBD block,TDP1 cell CPT,TDP1 block
COc1ccc(NC(=O)CN(C)C(=O)c2cccc(S(=O)(=O)N3CCCc4ccccc43)c2)cc1,–,–,–,–,10.3µM,–
CCOC(=O)c1cc(-c2ccccc2)n(CC(=O)NC(C)(C)C)c1C,–,–,?,–,?,–
COc1ccc2c(c1)OC(C)CN(CCNC(=O)c1cccc(N3CCNC3=O)c1)C2 (stereo not drawn),·,·,–,·,–[9.04 µM],·
CC1(C)C2CCC1(CS(=O)(=O)Nc1ccccc1)C(=O)C2 (stereo not drawn),–,–,–,–,–,–
Cc1cc2ccccc2n1CCNC(=O)c1cccs1,?,–,?,–,–,–
Oc1cccc(Nc2ncnc3c2oc2ccccc23)c1,–,–,?,–,12µM,·
CCOC(=O)C(=CNc1ccc(C(F)(F)F)cc1)C(=O)OCC,–,–,–,–,–,–
OC[C@@H]1[C@@H](c2ccc(Cl)cc2)C(c2ccccc2)=NN1c1ccccc1,?,?,16µM,–,?,?
Cc1ccc(-c2nnc(Nc3ccc(Cl)cc3)c3ccccc23)cc1S(=O)(=O)N1CCOCC1,–,–,3.66µM,·,13µM,–[12.3 µM]
Cc1ccc(NC(=O)C2(C)CCN2CCc2ccccc2)cc1 (stereo not drawn),·,·,?,–,?,·
CN1CC[C@@]2(CCCN(C(=O)c3cccn3C)C2)C1,–,–,–,·,–,·
Cc1nc(NCCNC(=O)c2ccco2)c2c(C)c(C)sc2n1,–,–,21µM,–,?,–
Cc1ccc(C)c(N2CCN(Cc3nnc(-c4ccc5c(c4)OCO5)o3)CC2)c1,–,–,?,·,?,–
COc1ccc(-c2[nH]ncc2CNCCn2cccn2)c(F)c1,–,–,–,–,–,–
COc1cc(C)c(COc2ncnc3ccccc23)cc1OC,–,–,?,–,?,–
CC(=O)Oc1ccccc1Cn1c(C)c(C(=O)NCc2ccccc2C(F)(F)F)sc1=O,·,·,?,–,?,·
CCC(=O)C1=C(c2ccc(F)cc2)N(C(=O)CC)n2cnnc2S1,–,–,13µM,·,18µM,–
COc1ccc2nc3cc([N+](=O)[O-])ccc3c(NNc3ccc([N+](=O)[O-])cc3)c2c1,–,·,9.2µM,–,10µM,·
COc1ccc2nc(NC(=O)CNS(=O)(=O)c3cccs3)sc2c1,–,–,–,–,–,–
Cc1cnc(C)c(Nc2nc(C(N)Cc3ccc(Cl)cc3)cs2)n1 (stereo not drawn),·,·,18.4µM,–,8.2µM,·
COc1ccc(/C=C(/NC(=O)c2ccccc2)C(=O)N2CCOCC2)cc1OC,–,–,–,–,–,·
C/C(O)=c1/cnc2nc3ccccc3n2c1=O,–,–,–,–,–,–
COc1cc(OC)c(/C=N/NC(=O)Cn2nc([N+](=O)[O-])cc2C)c(OC)c1,–,–,–,–,–,–
C=CCOc1ccc2nc(NC(=O)OC)[nH]c2c1,–,–,0.82µM,–,0.651µM,–
Clc1ccc2c(NNc3ccccc3Cl)ccnc2c1,–,–,?,–,?,–
SMILES,VDR inhibitor,KAT2A inh,DT40 TDP1 no CPT,PLK1 PBD block,TDP1 cell CPT,TDP1 block
Cc1ccc(NC(=O)CCl)cc1S(=O)(=O)N1CCCCCC1,–,–,2.59µM,–,2.06µM,–
Fc1ccc2nc(Nc3nc4cc5c(cc4s3)OCO5)sc2c1,–,–,?,–,?,–
O=C(O)c1ccc(-c2ccc(/C=C3\NC(=O)N(Cc4ccc(Cl)cc4)C3=O)o2)cc1,–,–,–,?,?,13µM
CCOc1ccccc1NC(=O)C1=C(C)Nc2ncnn2C1c1ccc(C)o1 (stereo not drawn),–,–,–,·,–,–
Cn1cccc1Cc1nnc(SCC(=O)Nc2ccc(F)cc2F)n1-c1ccc(F)cc1,–,–,?,–,?,–
CCOC(=O)c1c(-c2cccc([N+](=O)[O-])c2)csc1N,–,–,?,30µM,?,–
